# Results as given in paper PMC5540273 (PLoS ONE, 2017).
# Values joined by “and” are separate entries in the source; they are usually repeats but may differ in a detail not shown here. Equal values may be shown once. Read-outs that look alike come from different tables or passages of the source.
# Experiments:
# p38-alpha = test system: T1, p38-alpha
# T1 construct: gene MAPK14
# p38-beta = test system: T2, p38-beta
# T2 construct: gene MAPK11
# AAK1 = conditions: concentration: 1 μM, replicates: in singlicate; n = 1
# ABL1-nonphosphorylated = conditions: concentration: 1 μM, replicates: in singlicate, n = 1
# ABL1-phosphorylated = conditions: concentration: 1 μM, replicates: in singlicate, n = 1
# ABL2 = conditions: concentration: 1 μM, replicates: in singlicate, n = 1
# ACVR1B = conditions: concentration: 1 μM, replicates: in singlicate, n = 1
# ACVR1 = conditions: concentration: 1 μM, replicates: in singlicate; n = 1
# ACVR2A = conditions: concentration: 1 μM, replicates: in singlicate; n = 1
# ACVR2B = conditions: concentration: 1 μM, replicates: in singlicate, n = 1
# ACVRL1 = conditions: concentration: 1 μM, replicates: in singlicate, n = 1
# ADCK3 = test system: T3, ADCK3; conditions: concentration: 1 μM, replicates: in singlicate; n = 1
# T3 construct: gene CABC1
# ADCK4 = conditions: concentration: 1 μM, replicates: in singlicate, n = 1
# AKT1 = conditions: concentration: 1 μM, replicates: in singlicate, n = 1
# AKT2 = conditions: concentration: 1 μM, replicates: in singlicate, n = 1
# AKT3 = conditions: concentration: 1 μM, replicates: in singlicate, n = 1
# ALK = conditions: concentration: 1 μM, replicates: in singlicate, n = 1
# AMPK-alpha1 = test system: T4, AMPK-alpha1; conditions: concentration: 1 μM, replicates: in singlicate, n = 1
# T4 construct: gene PRKAA1
# 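For %Inh in this document: KINOMEscan kinase panel screen.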
# 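For Kd in this document: kd values determined as follow-up on hits from a single-replicate KINOMEscan panel screen.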
smiles,measurement,setting,value
Cc1ccc(C(=O)NCC(N)=O)cc1-n1c(C)cc(OCc2ccc(F)cc2F)c(Br)c1=O,Kd,p38-alpha,0.23 nM
same,Kd,p38-beta,10 nM
same,%Inh,AAK1,0%
same,%Inh,ABL1-nonphosphorylated,57%
same,%Inh,ABL1-phosphorylated,33%
same,%Inh,ABL2,27%
same,%Inh,ACVR1B,11%
same,%Inh,ACVR1,11%
same,%Inh,ACVR2A,0%
same,%Inh,ACVR2B,4%
same,%Inh,ACVRL1,28%
same,%Inh,ADCK3,27%
same,%Inh,ADCK4,2%
same,%Inh,AKT1,29%
same,%Inh,AKT2,19%
same,%Inh,AKT3,0%
same,%Inh,ALK,0%
same,%Inh,AMPK-alpha1,30%
C[C@@H](Oc1cc(-n2cnc3ccc(NC(=O)NC(C)(C)C)cc32)sc1C(N)=O)c1ccccc1Cl [GSK346294],%Inh,AAK1,15%
same,%Inh,ABL1-nonphosphorylated,0%
same,%Inh,ABL1-phosphorylated,0%
same,%Inh,ABL2,9%
same,%Inh,ACVR1B,0%
same,%Inh,ACVR1,0%
same,%Inh,ACVR2A,0%
same,%Inh,ACVR2B,17%
same,%Inh,ACVRL1,1%
same,%Inh,ADCK3,37%
same,%Inh,ADCK4,31%
same,%Inh,AKT1,0%
same,%Inh,AKT2,3%
same,%Inh,AKT3,0%
same,%Inh,ALK,0%
same,%Inh,AMPK-alpha1,6%
O=C(c1ccc(-c2cc(-c3c[nH]nc3-c3ccccn3)ccn2)cc1)N1CCOCC1 [GW812171],%Inh,AAK1,0%
same,%Inh,ABL1-nonphosphorylated,36%
same,%Inh,ABL1-phosphorylated,29%
same,%Inh,ABL2,2%
same,%Inh,ACVR1B,76%
same,%Inh,ACVR1,0%
same,%Inh,ACVR2A,0%
same,%Inh,ACVR2B,0%
same,%Inh,ACVRL1,0%
same,%Inh,ADCK3,0%
same,%Inh,ADCK4,0%
same,%Inh,AKT1,5%
same,%Inh,AKT2,0%
same,%Inh,AKT3,0%
same,%Inh,ALK,5%
same,%Inh,AMPK-alpha1,19%
CN1c2ccc(CNc3ccc(F)cc3)cc2-c2c(cnn2C)S1(=O)=O,%Inh,AAK1,0%
same,%Inh,ABL1-nonphosphorylated,21%
same,%Inh,ABL1-phosphorylated,0%
same,%Inh,ABL2,0%
same,%Inh,ACVR1B,0%
same,%Inh,ACVR1,0%
same,%Inh,ACVR2A,1%
same,%Inh,ACVR2B,0%
same,%Inh,ACVRL1,0%
same,%Inh,ADCK3,2%
same,%Inh,ADCK4,5%
same,%Inh,AKT1,0%
same,%Inh,AKT2,0%
same,%Inh,AKT3,0%
same,%Inh,ALK,8%
same,%Inh,AMPK-alpha1,0%
Cl.Cl.Cl.Fc1ccc(-c2ncn(C3CCNCC3)c2-c2ccnc(Nc3ccccc3)n2)cc1 [SB-238039],%Inh,AAK1,0%
same,%Inh,ABL1-nonphosphorylated; 1 µM,0% and 63%
same,%Inh,ABL1-phosphorylated; 1 µM,31% and 12%
same,%Inh,ABL2; 1 µM,5% and 3%
same,%Inh,ACVR1B; 1 µM,58% and 31%
same,%Inh,ACVR1,16%
same,%Inh,ACVR2A,0%
same,%Inh,ACVR2B; 1 µM,0% and 18%
same,%Inh,ACVRL1; 1 µM,20% and 17%
same,%Inh,ADCK3,0%
same,%Inh,ADCK4; 1 µM,25% and 1%
same,%Inh,AKT1; 1 µM,21% and 0%
same,%Inh,AKT2; 1 µM,10% and 7%
same,%Inh,AKT3; 1 µM,24% and 37%
same,%Inh,ALK; 1 µM,21% and 0%
same,%Inh,AMPK-alpha1; 1 µM,15% and 2%
CNc1ncnc2[nH]ncc12 [SKF-18355],%Inh,AAK1,0%
same,%Inh,ABL1-nonphosphorylated,34%
same,%Inh,ABL1-phosphorylated,11%
same,%Inh,ABL2,0%
same,%Inh,ACVR1B,4%
same,%Inh,ACVR1,0%
same,%Inh,ACVR2A,4%
same,%Inh,ACVR2B,40%
same,%Inh,ACVRL1,0%
same,%Inh,ADCK3,0%
same,%Inh,ADCK4,10%
same,%Inh,AKT1,0%
same,%Inh,AKT2,0%
same,%Inh,AKT3,4%
same,%Inh,ALK,0%
same,%Inh,AMPK-alpha1,0%
COc1ccc(CNC(=O)NC2CCN(c3ccnc(Nc4ccc(OC)cc4)n3)C2)cc1 (centres unmarked) [GSK1379727],%Inh,AAK1,0%
same,%Inh,ABL1-nonphosphorylated,0%
same,%Inh,ABL1-phosphorylated,0%
same,%Inh,ABL2,2%
same,%Inh,ACVR1B,0%
same,%Inh,ACVR1,0%
same,%Inh,ACVR2A,0%
same,%Inh,ACVR2B,0%
same,%Inh,ACVRL1,0%
same,%Inh,ADCK3,3%
same,%Inh,ADCK4,59%
same,%Inh,AKT1,0%
same,%Inh,AKT2,0%
same,%Inh,AKT3,0%
same,%Inh,ALK,28%
same,%Inh,AMPK-alpha1,0%
Fc1ccc(-c2nn3c(OCC(F)(F)F)cccc3c2-c2ccncc2)cc1 [GW514784],%Inh,AAK1,0%
same,%Inh,ABL1-nonphosphorylated,0%
same,%Inh,ABL1-phosphorylated,0%
same,%Inh,ABL2,5%
same,%Inh,ACVR1B,61%
same,%Inh,ACVR1,13%
same,%Inh,ACVR2A,0%
same,%Inh,ACVR2B,0%
same,%Inh,ACVRL1,0%
same,%Inh,ADCK3,18%
same,%Inh,ADCK4,46%
same,%Inh,AKT1,0%
same,%Inh,AKT2,0%
same,%Inh,AKT3,0%
same,%Inh,ALK,0%
same,%Inh,AMPK-alpha1,0%
Nc1nccc(-c2c(-c3ccc(F)cc3)ncn2C2CCN(CC(F)(F)F)CC2)n1 [SB-236560],%Inh,AAK1,5%
same,%Inh,ABL1-nonphosphorylated,46%
same,%Inh,ABL1-phosphorylated,0%
same,%Inh,ABL2,0%
same,%Inh,ACVR1B,0%
same,%Inh,ACVR1,19%
same,%Inh,ACVR2A,0%
same,%Inh,ACVR2B,0%
same,%Inh,ACVRL1,0%
same,%Inh,ADCK3,0%
same,%Inh,ADCK4,47%
same,%Inh,AKT1,0%
same,%Inh,AKT2,0%
same,%Inh,AKT3,0%
same,%Inh,ALK,29%
same,%Inh,AMPK-alpha1,0%
Cn1cc(-c2ccc3c(c2)CCN3C(=O)Cc2ccccc2Cl)c2c(N)ncnc21 [GSK2608885],%Inh,AAK1,25%
same,%Inh,ABL1-nonphosphorylated,95.9%
same,%Inh,ABL1-phosphorylated,23%
same,%Inh,ABL2,85%
same,%Inh,ACVR1B,0%
same,%Inh,ACVR1,0%
same,%Inh,ACVR2A,0%
same,%Inh,ACVR2B,13%
same,%Inh,ACVRL1,3%
same,%Inh,ADCK3,1%
same,%Inh,ADCK4,88%
same,%Inh,AKT1,0%
same,%Inh,AKT2,0%
same,%Inh,AKT3,0%
same,%Inh,ALK,0%
same,%Inh,AMPK-alpha1,2%
O=c1cc(N2CCOCC2)nc2n(Cc3cccc(F)c3)ccn12 [GSK2297430],%Inh,AAK1,5%
same,%Inh,ABL1-nonphosphorylated,0%
same,%Inh,ABL1-phosphorylated,0%
same,%Inh,ABL2,2%
same,%Inh,ACVR1B,0%
same,%Inh,ACVR1,1%
same,%Inh,ACVR2A,6%
same,%Inh,ACVR2B,0%
same,%Inh,ACVRL1,14%
same,%Inh,ADCK3,9%
same,%Inh,ADCK4,0%
same,%Inh,AKT1,0%
same,%Inh,AKT2,9%
same,%Inh,AKT3,0%
same,%Inh,ALK,8%
same,%Inh,AMPK-alpha1,5%
COc1ccc(Nc2ncc(C#N)c(Nc3ccccc3C(N)=O)n2)cc1N1CCN(C)CC1.Cl [GSK1558669],%Inh,AAK1,97.2%
same,%Inh,ABL1-nonphosphorylated,100%
same,%Inh,ABL1-phosphorylated,100%
same,%Inh,ABL2,99.2%
same,%Inh,ACVR1B,33%
same,%Inh,ACVR1,33%
same,%Inh,ACVR2A,0%
same,%Inh,ACVR2B,0%
same,%Inh,ACVRL1,0%
same,%Inh,ADCK3,0%
same,%Inh,ADCK4,52%
same,%Inh,AKT1,8%
same,%Inh,AKT2,63%
same,%Inh,AKT3,0%
same,%Inh,ALK,95.7%
same,%Inh,AMPK-alpha1,97.3%
